High-throughput results: PubChem, NMMLSC
The list is not random: actives were taken first. Their share in the collection is about 1.2%.
RGS7-Gao – modulates binding of RGS7 to human Galphao; P09471; Multiplexed bead flow cytometry; actives lie on both sides; binding response (% of control), % at 10 µM; 220,000 compounds, 0.35% hits; in the data active = binding response below about 49% or above about 150%; inconclusive = no clear call, values can overlap the other calls; inactive = in between;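 note: fluorescent Galphao held in activated GDP-AlF4 state binding bead-coupled RGS7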
Target sequence (P09471 whole entry, looked up): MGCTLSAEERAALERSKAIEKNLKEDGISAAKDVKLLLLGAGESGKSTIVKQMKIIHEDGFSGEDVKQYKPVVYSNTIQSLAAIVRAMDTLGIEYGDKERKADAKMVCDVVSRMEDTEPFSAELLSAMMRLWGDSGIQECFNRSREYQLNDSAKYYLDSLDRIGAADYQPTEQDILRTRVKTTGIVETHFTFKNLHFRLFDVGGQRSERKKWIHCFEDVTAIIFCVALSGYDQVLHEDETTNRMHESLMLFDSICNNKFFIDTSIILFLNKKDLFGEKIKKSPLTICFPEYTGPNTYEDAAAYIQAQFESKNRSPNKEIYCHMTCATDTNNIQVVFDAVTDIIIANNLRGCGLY
RGS8-Gao reg – regulators of human RGS8-Galphao interaction | P09471 | multiplexed bead flow cytometry, RGS8-Galphao binding; actives lie on both sides | response (percent of control binding), % at 10 µM | 220,000 compounds, 0.34% hits; in the data active = response below about 60% or above about 140%; inactive = in between;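 note: Galphao activated as the GDP aluminium fluoride complex binding bead-coupled RGS8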
GSH fluor – compound fluoresces at 488/530 nm on GSH beads; GSH beads flow cytometry, compound fluorescence 488/530 nm; active compounds read high; fluorescence (KMESF) at 10 µM; 190,000 compounds, 0.25% hits; in the data active = fluorescence above about 89;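 note: glutathione beads carrying GST-tagged Bcl family fusion proteins plus one bare bead set; values are compound well signal with DMSO vehicle wells as background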
RGS16-Gao – modulates binding between human RGS16 and Galphao. O15492+P09471. bead-based flow cytometry RGS16-Galphao binding, fluorescence; actives lie on both sides. binding response (% of control), % at 10 µM. 220,000 compounds, 0.38% hits; call rule not given here;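 note: Galphao activated by GDP with aluminum fluoride before binding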
Target sequence (O15492 whole entry, looked up): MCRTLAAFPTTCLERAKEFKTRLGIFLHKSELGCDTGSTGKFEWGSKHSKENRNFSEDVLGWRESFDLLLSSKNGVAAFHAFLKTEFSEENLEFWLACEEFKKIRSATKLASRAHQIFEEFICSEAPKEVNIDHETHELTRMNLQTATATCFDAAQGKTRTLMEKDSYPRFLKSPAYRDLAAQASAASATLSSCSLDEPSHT
Target sequence (P09471 whole entry, looked up): as the sequence (P09471 whole entry, looked up) above
Avidin bead fluor – avidin bead compound fluorescence profile; Avidin beads, compound fluorescence 488/530 nm, flow cytometry; active compounds read high; fluorescence (KMESF) at 10 µM; 220,000 compounds, 0.38% hits; AID 1775; in the data active = fluorescence above about 47
RGS4-Gao reg – modulates binding of RGS4 to human Galphao | P09471 | Multiplexed bead flow cytometry; actives lie on both sides | binding response (% of control), % at 10 µM | 220,000 compounds, 0.33% hits | AID 1415; in the data active = binding response below about 49% or above about 150%; inactive = in between;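 note: fluorescent Galphao activated with aluminum fluoride binding bead-coupled RGS4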
Active calls of the source: *; [ ] = dose if it differs, or a comment.

How did Cc1ccc(C)c(OCC(=O)N/N=C/c2c(C)nn(-c3ccccc3)c2Cl)c1 do in these assays?
RGS7-Gao: 109.1; RGS8-Gao reg: 99.6; GSH fluor: 14; RGS16-Gao: 105.2; Avidin bead fluor: 56*; RGS4-Gao reg: 105.4

Results for C=CCNS(=O)(=O)c1cccc2cc(C(=O)O)c(O)cc12 ?
RGS7-Gao: 108.4; RGS8-Gao reg: 100.2; GSH fluor: 22; RGS16-Gao: 103.8; Avidin bead fluor: 50*; RGS4-Gao reg: 99.3

How did CC(C)OP(=O)(OC(C)C)C(NC(=O)c1ccccc1Br)C(N)=O (stereo not given) do in these assays?
RGS7-Gao: inconclusive; RGS8-Gao reg: 99.0; RGS16-Gao: 92.4; Avidin bead fluor: 3; RGS4-Gao reg: 97.1

What do the screens show for `O=C(NCc1ccco1)C(C(=O)c1ccc(F)cc1)n1ccccc1=O` (stereo not given)?
RGS7-Gao: 97.8; RGS8-Gao reg: 100.5; GSH fluor: 22; RGS16-Gao: 95.3; Avidin bead fluor: 5; RGS4-Gao reg: 101.0

What do the screens show for `Cc1c(C(=O)NCc2ccccn2)oc2ccc(S(=O)(=O)N3CCC4(CC3)OCCO4)cc12`?
RGS7-Gao: 108.6; RGS8-Gao reg: 111.4; GSH fluor: 14; RGS16-Gao: 113.3; Avidin bead fluor: 22; RGS4-Gao reg: 107.9

Results for O=C(NCC(c1ccco1)N1CCCCC1)c1ccc2c(c1)S(=O)(=O)c1ccccc1C2=O (stereo not given) ?
RGS7-Gao: 102.2; RGS8-Gao reg: 102.6; GSH fluor: 7; RGS16-Gao: 110.8; Avidin bead fluor: 25; RGS4-Gao reg: 102.7

What do the screens show for `CCNc1nc(NCC)nc(OCCOC(=O)COc2ccc(Cl)cc2Cl)n1`?
RGS7-Gao: 101.6; RGS8-Gao reg: 96.7; GSH fluor: 14; RGS16-Gao: 80.1; Avidin bead fluor: 4; RGS4-Gao reg: 99.5

What do the screens show for `CCOC(=O)Nc1cc(C)ccc1OC`?
RGS7-Gao: 141.6; RGS8-Gao reg: 94.2; GSH fluor: 27; RGS16-Gao: 92.4; Avidin bead fluor: 51*; RGS4-Gao reg: 101.8

Results for CN(C(=O)Nc1ccc(C(C)(C)C)cc1)C1CCCCC1 ?
RGS7-Gao: inconclusive; RGS8-Gao reg: 98.5; RGS16-Gao: 98.6; Avidin bead fluor: 70*; RGS4-Gao reg: 111.6

What do the screens show for `Cn1c(=O)c2c(nc(NCCO)n2CCc2ccccc2)n(C)c1=O`?
RGS7-Gao: 94.1; RGS8-Gao reg: 91.5; GSH fluor: 15; RGS16-Gao: 69.2; Avidin bead fluor: 3; RGS4-Gao reg: 90.1

Results for CN(C)c1ccc(/C=N/NC(=O)c2sccc2-n2cccc2)cc1 ?
RGS7-Gao: 93.2; RGS8-Gao reg: 99.9; GSH fluor: 14; RGS16-Gao: 93.4; Avidin bead fluor: 11; RGS4-Gao reg: 100.8

Results for O=S(=O)(N/N=C\c1cccnc1)c1ccccc1 ?
RGS7-Gao: 105.4; RGS8-Gao reg: 106.6; GSH fluor: 352*; RGS16-Gao: 107.5; Avidin bead fluor: 7; RGS4-Gao reg: 100.9

What do the screens show for `Cc1ccc2cc(C=C(C#N)C#N)c(N3CCCCC3)nc2c1`?
RGS7-Gao: 97.1; RGS8-Gao reg: 100.4; GSH fluor: 22; RGS16-Gao: 102.9; Avidin bead fluor: 22; RGS4-Gao reg: 101.5

Results for O=C(c1cc(=O)[nH]c2ccccc12)N1CCN(c2ccccc2)CC1 ?
RGS7-Gao: inconclusive; RGS8-Gao reg: 98.3; RGS16-Gao: 106.1; Avidin bead fluor: 6; RGS4-Gao reg: 96.0

How did COc1cc(C(=O)NNc2nc3cc4c(cc3s2)OCO4)cc(OC)c1OC do in these assays?
RGS7-Gao: 127.4; RGS8-Gao reg: 96.4; GSH fluor: 17; RGS16-Gao: 106.7; Avidin bead fluor: 32; RGS4-Gao reg: 160.6*[activator]

Results for Cc1cc(NC(=O)CN2C(=O)NC(C)(c3ccc(OC(F)F)cc3)C2=O)no1 (stereo not given) ?
RGS7-Gao: 109.5; RGS8-Gao reg: 100.1; GSH fluor: 15; RGS16-Gao: 97.4; Avidin bead fluor: 48*; RGS4-Gao reg: 99.9

How did O=C1CCCc2ccccc2N1Cc1cccc(F)c1 do in these assays?
RGS7-Gao: 98.9; RGS8-Gao reg: 100.3; GSH fluor: 12; RGS16-Gao: 100.0; Avidin bead fluor: 20; RGS4-Gao reg: 99.2

How did CCN(CC)CCN1C(=O)C(=O)/C(=C(/O)c2c(C)[nH]c(C(=O)OC)c2C)C1c1cccs1 (stereo not given) do in these assays?
RGS7-Gao: 99.3; RGS8-Gao reg: 102.7; GSH fluor: 10; RGS16-Gao: 99.5; Avidin bead fluor: 8; RGS4-Gao reg: 98.2

Results for CNc1ccc(/C=C2\CSc3ccccc3C2=O)cc1[N+](=O)[O-] ?
RGS7-Gao: inconclusive; RGS8-Gao reg: 98.4; GSH fluor: 19; RGS16-Gao: 93.9; Avidin bead fluor: 10; RGS4-Gao reg: 97.3

What do the screens show for `CCCCSc1ncc(C(=O)OCC)c(N)n1`?
RGS7-Gao: 96.5; RGS8-Gao reg: 101.9; GSH fluor: 129*; RGS16-Gao: 100.8; Avidin bead fluor: 4; RGS4-Gao reg: 100.9

What do the screens show for `CCOC(=O)c1[nH]c(C)c(C(=O)Nc2ccccc2F)c1C`?
RGS7-Gao: 127.4; RGS8-Gao reg: 97.3; GSH fluor: 25; RGS16-Gao: 104.6; Avidin bead fluor: 108*; RGS4-Gao reg: 102.3

What do the screens show for `Cc1nnc(SCC(=O)Nc2cc(C(C)(C)C)nn2-c2ccccc2)s1`?
RGS7-Gao: 104.0; RGS8-Gao reg: 102.6; GSH fluor: 6; RGS16-Gao: 111.6; Avidin bead fluor: 11; RGS4-Gao reg: 100.7

How did NC(=S)NNC(=O)c1cccc(Br)c1 do in these assays?
RGS7-Gao: 100.5; RGS8-Gao reg: 102.1; GSH fluor: 19; RGS16-Gao: 104.1; Avidin bead fluor: 29; RGS4-Gao reg: 104.6

What do the screens show for `O=C(CSc1nc2ccccc2o1)N1CCCC1`?
RGS7-Gao: 100.8; RGS8-Gao reg: 102.0; GSH fluor: 260*; RGS16-Gao: 99.6; Avidin bead fluor: 8; RGS4-Gao reg: 103.3

What do the screens show for `CC1CCc2c(sc(NC(=O)c3ccccc3C(=O)O)c2C#N)C1` (stereo not given)?
RGS7-Gao: 127.7; RGS8-Gao reg: 99.6; GSH fluor: 41; RGS16-Gao: 95.6; Avidin bead fluor: 64*; RGS4-Gao reg: 88.4

What do the screens show for `O=C1CN(C(=O)c2ccccn2)c2ccccc2N1`?
RGS7-Gao: 96.5; RGS8-Gao reg: 100.6; GSH fluor: 229*; RGS16-Gao: 86.0; Avidin bead fluor: 6; RGS4-Gao reg: 105.7

What do the screens show for `CCOC(=O)C1=C(C)NC(SC)=NC1c1ccc(OC)cc1` (stereo not given)?
RGS7-Gao: 106.1; RGS8-Gao reg: 103.4; GSH fluor: 111*; RGS16-Gao: 109.8; Avidin bead fluor: 4; RGS4-Gao reg: 107.0

How did Cc1cc(C)nc(NS(=O)(=O)c2ccc(NC(=O)Cn3c(=O)oc4ccccc43)cc2)n1 do in these assays?
RGS7-Gao: 100.7; RGS8-Gao reg: 100.2; GSH fluor: 18; RGS16-Gao: 102.3; Avidin bead fluor: 7; RGS4-Gao reg: 100.3
